Source: PubChem BioAssay (EPA / NIEHS)
Values joined by “and” are separate entries in the source; they are usually repeats but may differ in a detail not shown here. Identical values can stand only once. Active and inactive are the calls of the source. The calls were made as follows: active = hit-call score of the fitted dose curve at least 0.9, where 1 is the maximum; inconclusive = response in the unintended direction; inactive = score below 0.9.

experiment: CPHEA_Stoker_NIS_Cytotoxicity: Cytotoxicity Assessment for CPHEA's Radioactive Iodide Uptake (RAIU) Assay for Sodium/Iodide Symporter (NIS) Inhibition, Stoker and Laws Labs (AID 2283897);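 as to AC50: active means loss of ATP signal versus DMSO meaning cytotoxicity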
Procedure: CPHEA_Stoker_NIS is a cell-based, single-readout assay that uses hNIS-HEK293T-EPA, a novel human kidney cell line expressing human NIS, with measurements taken at 2 hours after chemical dosing in a 96-well plate. This radioactive iodide uptake (RAIU) assay is used to identify inhibitors of NIS-mediated iodide uptake. A parallel cytoxicity assay (Cell Titer Glo, Promega) was also run in the same cell line.CPHEA_Stoker_NIS_Cytotoxicity is one of 2 assay components measured from the CPHEA_Stoker_NIS assay. It is designed to make measurements of atp content, a form of viability reporter, as detected with bioluminescence signals by Luciferase-coupled ATP quantitation technology.Data from the assay component CPHEA_Stoker_NIS_Cytotoxicity was analyzed at the endpoint, CPHEA_Stoker_NIS_Cytotoxicity, in the positive analysis fitting direction relative to DMSO as the negative control and baseline of activity. Using a type of viability reporter, measures of ATP content for loss-of-signal activity can be used to understand the viability. To generalize the intended target to other relatable targets, this assay endpoint is annotated to the cell cycle intended target family, where the subfamily is cytotoxicity.
hNIS-HEK293T-EPA cells were seeded with a MultiFlo FX dispenser (BioTek, Winooski, VT) into ScintiPlate-96 microplates (Perkin Elmer, Waltham, MA) at a density of 4.0x10^4 cells per well in 200uL growth media and incubated for 40 hours before experimentation. On day of the assay, carrier-free 125I (Perkin-Elmer, Waltham, MA; specific activity: 17.4Ci/mg) was diluted with Hanks' balanced salt solution (Sigma, St. Louis, MO) supplemented with 10mM HEPES (uptake buffer; pH 7.4) at 5uCi/mL (288pg 125I/mL uptake buffer; 2.30nM). The assay was initiated by washing cells twice with 200uL uptake buffer using a 96-well Tecan HydroSpeed plate washer (Tecan, Mannedorf, Switzerland). Uptake buffer (59.7uL) was then added back to each well. Chemical samples (350nL at 200X) were administered using the HDR tool as previously described to achieve a 1X chemical/0.5% final DMSO concentration with subsequent addition of 10uL of 125I dilution (final [125I]: 329pM; 2.88pg/well) for a final reaction volume of 70uL/well. Cells were incubated at room temperature for 2 hours and then washed twice with 200uL ice cold uptake buffer. All uptake buffer was aspirated from wells, plates were sealed, and read on a MicroBeta2 plate reader (Perkin Elmer, Waltham, MA) using a detection protocol to measure CPM corresponding to intracellular 125I concentration. Each chemical concentration (0.001, 0.01, 0.1, 1.0, 10, and 100uM) was assayed in triplicate with three independent biological replicate plates (3 sequential cell passages). Additionally, a concentration response of NaClO4 (0.001, 0.01, 0.1, 1.0, 10, and 100uM) served as a positive control inhibition curve on each RAIU assay plate. DMSO control wells were assayed on each plate as a measure of maximum iodide uptake for normalization and determination of intra- and inter-assay variation. (Toxicol In Vitro, 2017, 40:66-78).

Compound | outcome | AC50
CC1(C)C(C=C(Cl)Cl)C1C(=O)OC(C#N)c1ccc(F)c(Oc2ccccc2)c1 (configuration not stated) | inactive | 
CC1(c2ccc(Oc3ccccc3)cc2)OC(=O)N(Nc2ccccc2)C1=O (configuration not stated) |  | 5.4 µM (active)
COc1nn(CSP(=S)(OC)OC)c(=O)s1 | inactive | 
N#Cc1c(Cl)c(Cl)c(Cl)c(C#N)c1Cl | inactive | 
O=C1c2ccccc2C(=O)N1SC(Cl)(Cl)Cl | inactive | 
CCC(C)(NC(=O)c1cc(Cl)c(C)c(Cl)c1)C(=O)CCl (configuration not stated) | inactive | 
CC(C)(C)C(O)/C(=C\c1ccc(Cl)cc1Cl)n1cncn1 (configuration not stated) |  | 50 µM (active)
C[C@H]1[C@H](c2ccc(Cl)cc2)SC(=O)N1C(=O)NC1CCCCC1 | inactive | 
CCN(CC)C(=O)SCc1ccc(Cl)cc1 | inactive | 
CCOC1Oc2ccc(OS(C)(=O)=O)cc2C1(C)C (configuration not stated) | inactive | 
C#CCN1C(=O)COc2cc(F)c(N3C(=O)C4=C(CCCC4)C3=O)cc21 |  | 50 µM (active)
CC(C)OC(=O)Nc1cccc(Cl)c1 | inactive | 
CCCN(CCOc1c(Cl)cc(Cl)cc1Cl)C(=O)n1ccnc1 |  | 50 µM (active)
O=S1OCC2C(CO1)C1(Cl)C(Cl)=C(Cl)C2(Cl)C1(Cl)Cl (configuration not stated) | inactive | 
CC[C@H](C)[C@H]1O[C@]2(C=C[C@@H]1C)C[C@@H]1C[C@@H](C/C=C(\C)[C@@H](O[C@H]3C[C@H](OC)[C@@H](O[C@H]4C[C@H](OC)[C@@H](O)[C@H](C)O4)[C@H](C)O3)[C@@H](C)/C=C/C=C3\CO[C@@H]4[C@H](O)C(C)=C[C@@H](C(=O)O1)[C@]34O)O2 (tested in a mixture with another compound) | inactive | 
O=S(=O)(O)C(F)(F)C(F)(F)C(F)(F)C(F)(F)C(F)(F)C(F)(F)C(F)(F)C(F)(F)F | inactive | 
CCC(C)Nc1c([N+](=O)[O-])cc(C(C)(C)C)cc1[N+](=O)[O-] (configuration not stated) | inactive | 
CCc1ccc(C(=O)NN(C(=O)c2cc(C)cc(C)c2)C(C)(C)C)cc1 | inactive | 
CCCN(CCC)c1c([N+](=O)[O-])cc(C(F)(F)F)cc1[N+](=O)[O-] | inactive | 
ClC1C(Cl)C(Cl)C(Cl)C(Cl)C1Cl (configuration not stated) | inactive | 
COP(=S)(OC)Oc1ccc(SC)c(C)c1 | inactive | 
Oc1ccc(Cl)cc1Cc1ccccc1 |  | 24.9 µM (active) and 50 µM (active)
